PMC5540273 (PLoS ONE, 2017)

Tests used:
Conditions in all cases: concentration: 1 μM, replicates: in singlicate; n = 1
SNARK = tested on: T1, SNARK
T1 construct: gene NUAK2

SNRK = tested on: SNRK
SRC = tested on: SRC
SRMS = tested on: SRMS
SRPK1 = tested on: SRPK1
SRPK2 = tested on: SRPK2
SRPK3 = tested on: SRPK3
STK16 = tested on: STK16
STK33 = tested on: STK33
STK35 = tested on: STK35
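Also: KINOMEscan kinase panel screen.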

| Structure (SMILES) | %Inh (SNARK) [%] | %Inh (SNRK) [%] | %Inh (SRC) [%] | %Inh (SRMS) [%] | %Inh (SRPK1) [%] | %Inh (SRPK2) [%] | %Inh (SRPK3) [%] | %Inh (STK16) [%] | %Inh (STK33) [%] | %Inh (STK35) [%] |
| --- | --- | --- | --- | --- | --- | --- | --- | --- | --- | --- |
| CCn1cnc2c(NCc3ccccc3)ncnc21 [SKF-96418] | 0 | 0 | 0 | 26 | 0 | 47 | 18 | 0 | 0 | 0 |
| O=C(O)C(F)(F)F.O=c1[nH]ccc2nc(N[C@@H]3CCNC3)nc(Nc3ccc4c(c3)S(=O)(=O)CC4)c12 [GSK2181306] | 99 | 25 | 48 | 0 | 92.1 | 0 | 88 | 96.9 | 100 | 90.6 |
| O=C(O)C(F)(F)F.O=c1[nH]ccc2nc(N[C@@H]3CCNC3)nc(Nc3cc(Cl)cc(Cl)c3)c12 [GSK2188764] | 98.8 | 6 | 0 | 3 | 84 | 14 | 77 | 95 | 98.1 | 46 |
| CC(C)c1nc(-c2ccc(F)c(NS(=O)(=O)c3c(F)cccc3F)c2)c(-c2ccnc(Nc3ccc(N4CCOCC4)nc3)n2)s1 [GSK1804250] | 17 | 0 | 100 | 99.9 | 54 | 0 | 18 | 39 | 8 | 74 |
| Cc1ccc(O)cc1Nc1ccnc2cc(-c3ccc(CN4CCCCC4)o3)ccc12 [GW557777] | 11 | 0 | 100 | 23 | 32 | 0 | 15 | 22 | 61 | 0 |
| Cn1cc(-c2ccc3c(c2)CCN3C(=O)Cc2cc(F)cc(F)c2F)c2c(N)ncnc21 [GSK2634140] | 28 | 8 | 10 | 0 | 34 | 0 | 0 | 0 | 0 | 0 |
| CS(=O)(=O)c1cccc(CNc2nc(Nc3ccc4c(c3)CCC(=O)N4)ncc2C(F)(F)F)c1 | 81 | 0 | 0 | 0 | 72 | 0 | 3 | 93.2 | 0 | 0 |
| Cc1ccc(C)c(NC(=O)Nc2ccc(C)c(-c3ccc(C(=O)Nc4ccncc4)cc3)c2)c1 [GSK1398473] | 0 | 5 | 8 | 0 | 26 | 0 | 0 | 8 | 3 | 6 |
| Nc1ncnc2scc(-c3ccc(NC(=O)Cc4cc(F)ccc4F)cc3)c12.O=C(O)C(F)(F)F [SB-731254-M] | 23 | 11 | 13 | 30 | 10 | 25 | 3 | 1 | 6 | 0 |
| Fc1cc(Cl)ccc1Nc1ccnc2cc(-c3ccc(CN4CCSCC4)o3)ccc12 [GW560106] | 0 | 0 | 99 | 21 | 42 | 23 | 0 | 0 | 20 | 20 |
| Cc1nn2c(=O)cc(N3CCO[C@H](C)C3)nc2n1Cc1cccc(Cl)c1Cl [GSK2373693] | 0 | 0 | 19 | 0 | 40 | 0 | 0 | 59 | 0 | 1 |
| N#Cc1cnc2cc(-c3cnc(CNCCN4CCOCC4)s3)ccc2c1Nc1ccc(Oc2ccccc2)cc1 [GW664114] | 0 | 0 | 94.1 | 95.9 | 30 | 0 | 0 | 12 | 2 | 97.7 |
| CCOc1nccc(-c2c(-c3ccc(F)cc3)ncn2C2CCNCC2)n1 [SB-249175] | 82 | 21 | 0 | 34 | 8 | 19 | 1 | 0 | 4 | 0 |
| N#CC1(c2cccc(C(=O)Nc3cccc(Oc4ccc5nc(NC(=O)C6CC6)sc5n4)c3)c2)CC1 | 0 | 0 | 97.6 | 15 | 0 | 0 | 0 | 0 | 16 | 0 |
| COc1cccc(-c2nc(-c3ccccc3)[nH]c2-c2ccncc2)c1 [SB-610250] | 0 | 0 | 21 | 0 | 25 | 0 | 0 | 9 | 5 | 0 |
| COc1cccc(C2=C(Nc3cccc(O)c3)C(=O)NC2=O)c1 [SB-390771] | 0 | 0 | 0 | 0 | 2 | 0 | 13 | 100 | 0 | 0 |
| COc1cccc(NC(=O)NCCNc2ccnc(Nc3ccc(F)cc3)n2)c1 [GSK1379879] | 0 | 0 | 0 | 0 | 0 | 0 | 3 | 0 | 0 | 1 |
| CN(C)CCOc1ccc(-c2cc(-c3ccc(Cl)c(O)c3)c(-c3ccncc3)[nH]2)cc1.Cl.Cl [SB-684387] | 9 | 9 | 92.2 | 3 | 0 | 30 | 0 | 14 | 0 | 0 |
| Cl.Cl.NCC(NC(=O)c1cc(-c2cccnc2)c(-c2ccnc3[nH]ccc23)s1)c1ccccc1 (stereo not shown) [GSK1323434] | 65 | 0 | 33 | 0 | 44 | 14 | 0 | 26 | 18 | 0 |
| COc1ccc(NC(=O)c2ccoc2)cc1-c1ccc(C(=O)NCC2CC2)cc1 [GW810437] | 18 | 12 | 10 | 25 | 0 | 0 | 12 | 0 | 0 | 0 |
| CCNc1nccc(-c2c(-c3ccc(F)cc3)ncn2C2CCN(C)CC2)n1 | 0 | 0 | 9 | 0 | 16 | 0 | 0 | 31 | 2 | 0 |
| CN(c1ccc(NC(=O)Nc2cccc(Cl)c2)cc1)c1ccnc(N)n1.Cl [GW830707] | 0 | 0 | 15 | 3 | 3 | 0 | 8 | 6 | 2 | 0 |
